TexasRed autofl: qHTS Assay for Spectroscopic Profiling in Texas Red Spectral Region; Compound fluorescence, Texas Red channel, 547/618 nm; stronger effect = higher value; max dye-equivalent concentration, M; 0.06% of 59,000 active; AID 587, 2007; in the data active means max dye-equivalent concentration above about 10 nM; inconclusive means between about 1.1 nM and that limit
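Fluorescence at ex 547/em 618 nm, normalized against an on-plate Texas Red standard series to give dye-equivalent concentration per compound concentration. Buffer 100 mM Tris, pH 8.0; 15 min RT incubation before CCD imaging.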
A488 autofl: qHTS Assay for Spectroscopic Profiling in A488 Spectral Region; compound autofluorescence, A488 spectral region, dye equivalency; Compound Type: qHTS ECL - MLSMR; max dye equivalency, M; 0.1% of 59,000 active; AID 591, 2007
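Spectroscopic profiling in the A488 region: compounds in pH 8.0 Tris (100 mM), 15 min RT, CCD imaging with 480 nm excitation and 540 nm emission; responses normalized against A488 dye standards.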
Rhodamine autofl: qHTS Assay for Spectroscopic Profiling in Rhodamine Spectral Region; Rhodamine-region fluorescence, 547/598 nm, Tris buffer; stronger effect = higher value; max dye-equivalent concentration, M; 0.05% of 59,000 active; in the data active means max dye-equivalent concentration above about 11 nM; inconclusive means between about 1.1 nM and that limit
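Steps: pin-transfer compounds into pH 8.0 Tris (100 mM), hold 15 min at room temperature, image with a 547/598 nm filter pair, and convert intensities to rhodamine-equivalent concentration using a six-point on-plate rhodamine series.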
Fluorescein fluor: qHTS Assay for Spectroscopic Profiling in Fluorescein Spectral Region | 0.91% of 59,000 active | Compound autofluorescence, 480/540 nm, fluorescein-equivalent; stronger effect = higher value | max fluorescein-equivalent concentration, M | AID 593, 2007; in the data active means max fluorescein-equivalent concentration above about 10 nM; inconclusive means between about 1.1 nM and that limit
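In this qHTS profile, compound fluorescence was measured with a 480 nm/540 nm filter pair following a 15-min room-temperature incubation in 100 mM Tris (pH 8.0). A six-point fluorescein series on each plate served for normalization.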
A647 fluor: qHTS Assay for Spectroscopic Profiling in A647 Spectral Region; 59,000 tested, under 10 active; max dye-equivalent concentration, M; Compound fluorescence, A647 channel (570/671 nm), Tris buffer; AID 592, 2007;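 further: values scaled relative to a standard on each plate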
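Spectral profiling of library compounds in pH 8.0 Tris: 15 min room-temperature incubation, single ex/em pair (570/671 nm), response normalized to Alexa 647 equivalents.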
Resorufin autofl: qHTS Assay for Spectroscopic Profiling in Resorufin Spectral Region; Compound fluorescence, resorufin region 547/598 nm, buffer; stronger effect = higher value; max dye-equivalent concentration, M; 0.04% of 59,000 active; AID 588, 2007
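Intrinsic fluorescence profiled in the resorufin window (ex 547 nm, em 598 nm) after 15 min at room temperature in pH 8.0 Tris buffer (100 mM); responses normalized against a six-point resorufin standard series as dye-equivalent concentration.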
Numbers without * were called inactive; i = inactive; u = inconclusive; ! = not confirmed by another sample. Sampled rows, rich in hits. Any-hit rate of the full collection: about 0.95%. Unless noted, how the calls were made is not given here.

SMILES | TexasRed autofl | A488 autofl | Rhodamine autofl | Fluorescein fluor | A647 fluor | Resorufin autofl
O=C1NC(c2ccccn2)Nc2sc3c(c21)CCC3 (stereo unspecified) | u | i | i | i | 9.1e-09 | i
N#CC(C(=O)OC1CCCCC1)c1nc2ccccc2nc1N1CCCCC1 (stereo unspecified) | i | i | i | 1.3e-08M* | 3.9e-09 | i
COc1c(O)ccc2c1CN1CCc3cc4c(cc3[C@@H]1C2)OCO4 | i | i | i | u | 4e-08 | i
CCC1=C/C(=C/N(C)c2ccccc2)C(=O)S1 | i | i | i | 1.5e-08M* | 5.2e-08 | i
COc1ccc(C(=O)N2CCC3(CC2)CN(C(=O)Nc2cccc(C#N)c2)C3)cc1 | i | i | i | 1.1e-08M* | 1e-09 | i
OCCN(CCO)c1ncnc2nc[nH]c12 | i | i | i | i | 1.2e-08 | i
CCOC(=O)SC1=N/C(=C\c2ccc(N(C)C)cc2)C(=O)S1 | i | i | i | 1e-08M* | 1e-09 | i
CCCn1c(=N)c(C(=O)NCc2ccc3c(c2)OCO3)cc2c(=O)n3cccc(C)c3nc21 | i | i | i | 1.4e-08M* | 2.6e-09 | i
Nc1nc(N)c(CCCCc2ccccc2)c(N)n1 | i | i | i | u | 2.5e-08 | i
CN1C(C(=O)Nc2ccccn2)=C(O)c2ccccc2S1(=O)=O | i | i | i | 1.2e-08M*! | 4.2e-08 | i
CCCOc1ccc(-c2nnc(-c3ccncc3)o2)cc1 | i | i | i | u | 5.9e-08 | i
C=CCn1c(O)c(CN2CCOCC2)c(C)c(C#N)c1=O | u | i | i | 1.3e-08M* | 5.3e-09 | i
CCOC(=O)C1=C(CSc2nc3c(cc2C#N)CN(C)CC3)OC(N)=C(C#N)C1c1ccccc1 (stereo unspecified) | i | i | i | 3.4e-08M* | 1e-09 | i
CCN(CC)c1ccc2cc(C(=O)Nc3ccc(-n4cnnn4)c(OC)c3)c(=O)oc2c1 | i | 3.4e-08M* | i | 6.7e-07M* | 2.5e-08 | i
N#CC1=C(N)SC(N)=C(C#N)C1c1ccoc1 | i | i | i | 1.8e-08M* | 2.2e-08 | i
CC(=O)O[C@H]1C(=O)[C@]2(C)[C@H]([C@H](OC(=O)c3ccccc3)[C@@]3(O)C[C@H](OC(=O)[C@@H](O)[C@@H](NC(=O)c4ccccc4)c4ccccc4)C(C)=C1C3(C)C)[C@]1(OC(C)=O)CO[C@@H]1C[C@@H]2O | i | i | i | i | 1.6e-08 | i
N=c1c(C(=O)NCc2ccco2)cc2c(=O)n3ccccc3nc2n1Cc1ccc(Cl)cc1 | u | i | i | u | 3.2e-09 | i
Cc1ccc2nc3sc(C(=O)N4CCOCC4)c(N)c3cc2c1 | i | u | i | 8.1e-08M* | 1.1e-09 | i
O=C(c1ccco1)N1CCN(c2nc3ccccc3n3nnnc23)CC1 | u | i | i | 1e-08M* | 4.2e-08 | i
COC(=O)[C@H]1[C@@H]2C[C@H]3c4[nH]c5ccccc5c4CCN3C[C@@H]2CC[C@@H]1O | i | i | i | i | 1.5e-09 | i
CN1C=CC2=C(C#N)C(N)C(C#N)(C#N)C(c3ccccc3)C2C1 (stereo unspecified) | i | u | i | 3.3e-08M* | 5.7e-08 | i
COCCNC(=O)c1cc2c(=O)n3cccc(C)c3nc2n(Cc2ccncc2)c1=N | i | i | i | i | 1.6e-08 | i
CC[C@@]1(O)C(=O)OCc2c1cc1n(c2=O)Cc2cc3c(CN(C)C)c(O)ccc3nc2-1 | u | 2.1e-08M* | i | 4.3e-07M* | 4.7e-09 | i
CC1(C)S[C@@H]2[C@H](NC(=O)COc3ccccc3)C(=O)N2[C@H]1C(=O)O (tested in a mixture with another compound) | i | i | i | 1.9e-08M* | 2.9e-08 | i
O=C1C2=C(Nc3cc([N+](=O)[O-])ccc3N2)O[C@@H]1c1ccc([C@H]2OC3=C(Nc4ccc([N+](=O)[O-])cc4N3)C2=O)cc1 | i | i | i | i | 6.9e-09 | i
SMILES | TexasRed autofl | A488 autofl | Rhodamine autofl | Fluorescein fluor | A647 fluor | Resorufin autofl
CCOc1cccc2cc(C(=O)N3CCc4ccccc43)c(=O)oc12 | 2.3e-08M* | i | 1.1e-08M* | u | 1e-09 | u
C[C@@H](CN1CCC(Cc2ccccc2)CC1)[C@H](O)c1ccc(O)cc1 | u | i | i | i | 5.6e-09 | i
COc1cccc2cc(C(=O)N3CCc4ccccc43)c(=O)oc12 | i | i | i | i | 1.2e-08 | i
CCn1c(CSc2nccn2C)nc2cc(C(=O)O)ccc21 | 2.7e-08M* | i | 1.7e-08M* | 1.1e-08M* | 2.4e-08 | 1.1e-08M*
O=C(c1cnccn1)N1CCC[C@@]2(CCN(Cc3ccccc3)C2)C1 | i | i | i | i | 1.9e-09 | i
Cc1ccc(N2C(=O)C3C(C2=O)C(C(=O)c2ccc(Cl)cc2)N2CCCC32)cc1 (stereo unspecified) | i | u | i | 3.1e-08M* | 3.5e-08 | i
CCCCCCCCCCCCCCCCCC(=O)NC[C@@H](COP(=O)([O-])OCC[N+](C)(C)C)OCC | u | i | i | i | 1.2e-08 | i
O=[n+]1c2c(n([O-])c3cc(F)c(N4CCCC4)cc31)CCC2 | u | u | u | 1.7e-07M* | 1.2e-08 | u
COc1cccc2c1C(=O)c1c(O)c3c(c(O)c1C2=O)C[C@@](O)(C(=O)CO)C[C@@H]3O[C@H]1C[C@H](N)[C@H](O)[C@H](C)O1 | 8.3e-08M* | 1.3e-08M* | 8.7e-08M* | 2.9e-07M* | 4.6e-09 | 7.6e-08M*
N#Cc1ccc(CN2CCCC3(CCNCC3)C2)cc1 | i | i | i | i | 8.3e-09 | i
CCOC(=O)c1ccc(N2C(=O)C3C(C2=O)C(C(=O)c2ccc(Cl)cc2)N2CCCC32)cc1 (stereo unspecified) | i | u | i | 5.6e-08M* | 5.7e-09 | i
CCN(CC)c1ccc2cc(-c3nnc(-c4ccncc4)o3)c(=O)oc2c1 | i | 4.8e-08M* | i | 1e-06M* | 1.2e-08 | i
Clc1ccc2c(N3CCC(CCC4CCN(c5ncnc6cc(Cl)ccc56)CC4)CC3)ncnc2c1 | u | i | i | i | 4.1e-09 | i
O=C(O)c1cn(C2CC2)c2cc(N3CCNCC3)c(F)cc2c1=O | i | i | i | i | 3.2e-09 | i

Assay outcomes from PubChem BioAssay.
